# Assay results published in PubChem BioAssay (Tox21).
# Several values for one entry are separate records, joined by “and”; a condition that tells them apart may be missing. Equal entries are not always repeated. Inconclusive results are not listed. Entries that show only a call come without a potency. The source holds several records for some structures; these can differ, active in one and inactive in another. Activity calls are given as the source filed them. Calls follow the shape of the full dose curve.
# Assay: p53 small molecule agonists, cell-based qHTS assay with human liver microsomes: qHTS cell viability counter screen (AID 1963579); also: nearly all actives have a fitted effect of over 45% in size
# Details: p53RE-bla HCT-116 viability, ATP luminescence, 16 h, HLM; series mostly up to 66 µM
# Excerpt: National Center for Advancing Translational Sciences [NCATS]
# Division of Preclinical Innovation [DPI]
# U.S. Environmental Protection Agency [EPA]
# National Institutes of Environmental Health Sciences [NIEHS]
# National Toxicology Program [NTP]
# U.S. Food and Drug Administration [FDA]
# p53, a tumor suppressor protein, is activated following cellular insult, including DNA damage and other cellular stresses. The activation of p53 regulates cell fate by inducing DNA repair, cell cycle arrest, apoptosis, or cellular senescence. The activation of p53, therefore, is a good indicator of DNA damage and other cellular stresses. […] The activation of the reporter gene under culture conditions can be detected by fluorescence intensity. This cell line was used to screen the Tox21 10K compound library in the condition of presence of human liver microsomes and to identify agonists that activate the p53 signaling pathway after in vitro metabolic activation (Ooka et al., Archive of Toxicology 96:1975-1987, 2022).
# Tox21 Assay Protocol Summary:
# The p53RE-bla cells were dispensed at 4,000cells/3ul/well in 1536-well black-clear bottom plates. After the assay plates were incubated at 37 C, 5% CO2 incubator for 5 hours, 23 nL of compounds dissolved in DMSO, positive controls or DMSO only was transferred to the assay plate. Following compound addition, 3 uL of human liver microsomes (XenoTech, Kansas City, KS) at final concentration of 0.5 mg/mL and 1uL of B-Nicotinamide adenine dinucleotide 2'-phosphate (NADPH) at final concentration of 0.5 mg/mL were transferred to the assay plate. The plates were incubated at 37 C for 16 hours. 1 uL of LiveBLAzer detection mixture was added to each well and the plates were incubated at room temperature in the dark for 2 h. Fluorescence intensity at 460 and 530 nm emission and 405 nm excitation were measured by an Envision plate reader. For cell viability readout that measures cytotoxicity, 4 ul/well of CellTiter-Glo reagent was added into the assay plates using a Flying Reagent Dispenser. After 30 min incubation at room temperature, the luminescence intensity in the plates was measured using a ViewLux plate reader.
# Potency is read from the fitted curve at half-maximal effect.
row,Structure (SMILES),Potency
1,Nc1ccc2c(O)cc(S(=O)(=O)O)cc2c1,inactive
2,CCC(O)OCCCOC (stereo not given),inactive
3,Oc1ccccc1,inactive
4,CC#C[C@]1(O)CC[C@H]2[C@@H]3CCC4=CC(=O)CCC4=C3[C@@H](c3ccc(N(C)C)cc3)C[C@@]21C,inactive
5,COc1ccc(O)cc1,inactive
6,COC(=O)CCC(=O)OC,inactive
7,CCO[Si](CCC#N)(OCC)OCC,inactive
8,Nc1ccc(S(=O)(=O)c2ccc(N)cc2)cc1,inactive
9,OCc1cccc(Oc2ccccc2)c1,inactive
10,CCCCCCCCOc1ccc(C(=O)c2ccccc2)c(O)c1,inactive
11,NC(=O)c1cnccn1,inactive
12,O=S(=O)(O)c1ccc2ccccc2c1,inactive
13,CCCCCCO,inactive
14,CCCOCC(C)O (stereo not given),inactive
15,Oc1ccc(Cl)cc1Cc1cc(Cl)ccc1O,40.8 µM (active) and inactive
16,CCCCCCC(C)O (stereo not given),inactive
17,CC(=O)C1=C(C)[C@@H]2C[C@@]3(C1)[C@H](C)CC[C@H]3C2(C)C,inactive
18,CC(=O)CC(c1ccccc1)c1c(O)c2ccccc2oc1=O (stereo not given),inactive
19,CCCCCCc1ccc(O)cc1O,inactive
20,OC[C@H]1O[C@H](O[C@]2(CCl)O[C@H](CCl)[C@@H](O)[C@@H]2O)[C@H](O)[C@@H](O)[C@H]1Cl,inactive

row,Structure (SMILES),Potency
1,O=C(Cl)c1c(Cl)c(Cl)c(C(=O)Cl)c(Cl)c1Cl,inactive
2,O=C(O)c1ccccc1C(=O)O,inactive
3,Brc1ccc(Oc2ccc(Br)cc2)cc1,inactive
4,CCCCC/C=C\C/C=C\CCCCCCCC(=O)OC,inactive and 51.3 µM (active)
5,OC[C@@H](O)[C@@H](O[C@@H]1O[C@H](CO)[C@H](O)[C@H](O)[C@H]1O)[C@H](O)[C@@H](O)CO,inactive
6,O=C(O)CCCCC1CCSS1 (stereo not given),inactive
7,C=CCCCCCCCCCC,inactive
8,CCCCCCCCCC,inactive
9,OCCO,inactive
10,CCOC(N)=O,inactive
11,Oc1c(Cl)cc(Cl)c(Cl)c1Cc1c(O)c(Cl)cc(Cl)c1Cl,36.3 µM (active) and inactive
12,CC(C)(C)c1cccc(C(C)(C)C)c1O,inactive
13,CN(C)CCOCCN(C)C,inactive
14,CCCCCC/C=C/CCCCCCCC(=O)O,inactive
15,O=C(O)Cc1ccccc1Nc1c(Cl)cccc1Cl,inactive
16,c1ccc2[nH]ccc2c1,inactive
17,CCCCCCCCCCCCN,inactive and 40.8 µM (active)
18,O=C1CCc2ccccc2O1,inactive
19,COc1ccccc1OCC(O)CO (stereo not given),inactive
20,C=C(C)C(=O)O,inactive
